According to ChEMBL document CHEMBL1961873, “Compounds: GSK PKIS; Assays: Nanosyn kinase panel” (2012):

biological target: Insulin receptor-related protein (Homo sapiens) (UniProt P14616); conditions: at 0.1 µM
Sequence (P14616 27-742 limits assumed): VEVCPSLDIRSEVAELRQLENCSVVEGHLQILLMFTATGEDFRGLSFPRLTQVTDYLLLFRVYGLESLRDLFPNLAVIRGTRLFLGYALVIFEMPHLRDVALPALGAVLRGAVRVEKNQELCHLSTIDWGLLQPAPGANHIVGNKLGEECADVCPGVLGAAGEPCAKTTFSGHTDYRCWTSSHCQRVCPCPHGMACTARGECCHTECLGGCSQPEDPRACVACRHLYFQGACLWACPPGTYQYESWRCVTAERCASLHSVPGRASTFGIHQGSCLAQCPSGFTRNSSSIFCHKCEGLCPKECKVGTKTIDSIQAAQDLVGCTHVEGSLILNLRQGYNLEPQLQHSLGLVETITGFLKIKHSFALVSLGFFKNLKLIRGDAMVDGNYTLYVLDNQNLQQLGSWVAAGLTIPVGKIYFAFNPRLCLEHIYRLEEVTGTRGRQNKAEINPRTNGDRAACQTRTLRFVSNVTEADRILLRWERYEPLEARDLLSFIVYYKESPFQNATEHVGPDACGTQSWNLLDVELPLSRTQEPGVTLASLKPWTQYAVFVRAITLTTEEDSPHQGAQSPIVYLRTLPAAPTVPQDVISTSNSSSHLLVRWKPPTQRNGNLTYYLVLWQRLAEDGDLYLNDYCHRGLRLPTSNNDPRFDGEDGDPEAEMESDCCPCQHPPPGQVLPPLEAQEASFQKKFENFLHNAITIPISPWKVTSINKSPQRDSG
Sequence (P14616 747-1297 limits assumed): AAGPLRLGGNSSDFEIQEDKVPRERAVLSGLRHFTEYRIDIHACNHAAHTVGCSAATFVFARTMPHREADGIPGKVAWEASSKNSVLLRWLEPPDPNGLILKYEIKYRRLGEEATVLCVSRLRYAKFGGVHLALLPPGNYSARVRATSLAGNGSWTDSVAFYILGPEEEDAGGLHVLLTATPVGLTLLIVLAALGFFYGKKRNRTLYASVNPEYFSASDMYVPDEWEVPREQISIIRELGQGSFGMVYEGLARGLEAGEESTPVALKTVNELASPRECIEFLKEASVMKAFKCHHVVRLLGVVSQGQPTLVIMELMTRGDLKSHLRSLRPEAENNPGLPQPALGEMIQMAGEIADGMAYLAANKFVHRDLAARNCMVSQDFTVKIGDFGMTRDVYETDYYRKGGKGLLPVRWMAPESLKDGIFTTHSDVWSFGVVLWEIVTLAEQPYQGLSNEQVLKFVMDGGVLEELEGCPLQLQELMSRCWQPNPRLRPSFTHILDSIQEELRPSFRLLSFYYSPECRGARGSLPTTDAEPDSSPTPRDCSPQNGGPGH

SMILES | inhibition [%]
N#Cc1c(NC(=O)c2cccc3ccccc23)sc2c1CCCC2 | 0.81
CCn1c(-c2nonc2N)nc2cncc(C(=O)N3CCNCC3)c21 | 4.06
NS(=O)(=O)c1cccc(-c2ccc3c(NC(=O)C4CC4)n[nH]c3c2)c1 | -2.37
CC1=C(C(=O)Nc2ccc3[nH]ncc3c2)C(c2ccc3ccccc3c2)CC(=O)N1 (stereo not drawn) | 0.94
Cc1nnc(-c2ccc(C)c(-c3ccc(C(=O)Nc4cccc(C#N)c4)cc3)c2)o1 | -0.6
Cc1nn(C)c2cc(N(C)c3ccnc(Nc4cccc(S(N)(=O)=O)c4)n3)ccc12 | 0.14
CS(=O)(=O)CCN(CC#N)Cc1ccc(-c2ccc3ncnc(Nc4ccc(OCc5cccc(F)c5)c(Cl)c4)c3c2)o1 | -0.19
NC(=O)c1cccc(Nc2nccc(Nc3cccc4[nH]ncc34)n2)c1 | -0.86
COc1cc2ncn(-c3cc(OCc4ccccc4Cl)c(C(N)=O)s3)c2cc1OC | -1.76
Cc1cccc(-c2n[nH]cc2-c2ccc3ncccc3n2)n1 | -0.57
CCn1c(-c2nonc2N)nc2ccncc21 | -0.17
COc1cc2ncn(-c3cc(OCc4ccccc4C(F)(F)F)c(C(N)=O)s3)c2cc1OC | 4.32
NCc1ccc(-c2nc(-c3ccc(Cl)c(O)c3)c(-c3ccncc3)[nH]2)cc1 | -0.06
CCN1CCC(CC(=O)Nc2n[nH]c3nc(-c4cccs4)c(Br)cc23)CC1 | -2.33
Nc1nc(-c2ccc3c(c2)C(=Cc2cc(Br)c(O)c(Br)c2)C(=O)N3)cs1 | -3.05
COc1ccc(-c2nn3ncccc3c2-c2ccnc(Nc3ccc(Cl)c(C(F)(F)F)c3)n2)cc1 | -1.6
COc1ccc(COc2ccc(Cc3cnc(N)nc3N)cc2OC)cc1 | 0.04

SMILES | inhibition [%]
[O-][S+]1CCN(Cc2ccc(-c3ccc4ncnc(Nc5ccc(OCc6ccccc6)c(F)c5)c4c3)o2)CC1 | 0.94
CC(C)=Cc1cccc2c1/C(=N/Nc1ccc(S(N)(=O)=O)cc1)C(=O)N2 | 1.95
Nc1ncnc2occ(-c3ccc(NC(=O)Nc4cc(C(F)(F)F)cc(C(F)(F)F)c4)cc3)c12 | 5.56
COc1cc(C)c(NC(=O)CN(C)C)cc1Nc1nc(Nc2cccc(F)c2C(N)=O)c2cc[nH]c2n1 | 90.8
COC(=O)Nc1nc2cc(Oc3ccc(NC(=O)Nc4cccc(C(=O)O)c4)cc3)ccc2[nH]1 | 1.16
CS(=O)(=O)Nc1ccc(N/C=C2\C(=O)Nc3ccccc32)cc1 | -3.26
CC(=O)Nc1cccc(C#Cc2cncnc2Nc2ccc(OCc3cccc(F)c3)c(Cl)c2)n1 | -1.19
CN(C)c1cc2c(Nc3ccc4nc(Cc5ccccc5)[nH]c4c3)ncnc2cn1 | 3.36
COc1ccc(-c2ccncc2)cc1C(N)=O | 2.71
O=C(Nc1n[nH]c2nc(-c3ccco3)c(Br)cc12)C1CC1 | 2.25
CS(=O)(=O)CCNCc1ccc(-c2ccc3ncnc(Nc4ccc(OCc5cccc(F)c5)c(C(F)(F)F)c4)c3c2)o1 | 3.1
CCn1c(-c2nonc2N)nc2c(C#CC(C)(C)O)nc(CN3CCCC3)cc21 | -1.19
CCn1c(-c2nonc2N)nc2c(N3CCCC3)nccc21 | -2.24
CCc1cccc(NC(=O)Nc2ccc(Oc3ccc4nc(NC(=O)OC)[nH]c4c3)cc2)c1 | 2.05
O=C1Nc2ccc(C(=O)c3ccco3)cc2C1=Cc1cc(Cl)c(O)c(Cl)c1 | 1.08
CS(=O)(=O)CCNCc1nc(-c2ccc3ncnc(Nc4ccc(F)c(Cl)c4)c3c2)cs1 | 2.7
Fc1cccc(COc2ccc(Nc3ncnc4cc(-c5ccc[nH]5)sc34)cc2Cl)c1 | -0.19

biological target: Insulin receptor-related protein (Homo sapiens) (UniProt P14616); conditions: at 1 µM

SMILES | inhibition [%]
N#Cc1c(NC(=O)c2cccc3ccccc23)sc2c1CCCC2 | 1.11
CCn1c(-c2nonc2N)nc2cncc(C(=O)N3CCNCC3)c21 | 6.22
NS(=O)(=O)c1cccc(-c2ccc3c(NC(=O)C4CC4)n[nH]c3c2)c1 | -1.21
CC1=C(C(=O)Nc2ccc3[nH]ncc3c2)C(c2ccc3ccccc3c2)CC(=O)N1 (stereo not drawn) | 1.74
Cc1nnc(-c2ccc(C)c(-c3ccc(C(=O)Nc4cccc(C#N)c4)cc3)c2)o1 | 1.65
Cc1nn(C)c2cc(N(C)c3ccnc(Nc4cccc(S(N)(=O)=O)c4)n3)ccc12 | 0.9
CS(=O)(=O)CCN(CC#N)Cc1ccc(-c2ccc3ncnc(Nc4ccc(OCc5cccc(F)c5)c(Cl)c4)c3c2)o1 | 0.84
NC(=O)c1cccc(Nc2nccc(Nc3cccc4[nH]ncc34)n2)c1 | 0.93
COc1cc2ncn(-c3cc(OCc4ccccc4Cl)c(C(N)=O)s3)c2cc1OC | 0.06
Cc1cccc(-c2n[nH]cc2-c2ccc3ncccc3n2)n1 | -0.38
CCn1c(-c2nonc2N)nc2ccncc21 | -0.42
COc1cc2ncn(-c3cc(OCc4ccccc4C(F)(F)F)c(C(N)=O)s3)c2cc1OC | 3.34
NCc1ccc(-c2nc(-c3ccc(Cl)c(O)c3)c(-c3ccncc3)[nH]2)cc1 | -1.54
CCN1CCC(CC(=O)Nc2n[nH]c3nc(-c4cccs4)c(Br)cc23)CC1 | 0.01
Nc1nc(-c2ccc3c(c2)C(=Cc2cc(Br)c(O)c(Br)c2)C(=O)N3)cs1 | -2.21
COc1ccc(-c2nn3ncccc3c2-c2ccnc(Nc3ccc(Cl)c(C(F)(F)F)c3)n2)cc1 | 1.11
COc1ccc(COc2ccc(Cc3cnc(N)nc3N)cc2OC)cc1 | -0.57

SMILES | inhibition [%]
[O-][S+]1CCN(Cc2ccc(-c3ccc4ncnc(Nc5ccc(OCc6ccccc6)c(F)c5)c4c3)o2)CC1 | 2.32
CC(C)=Cc1cccc2c1/C(=N/Nc1ccc(S(N)(=O)=O)cc1)C(=O)N2 | 2.95
Nc1ncnc2occ(-c3ccc(NC(=O)Nc4cc(C(F)(F)F)cc(C(F)(F)F)c4)cc3)c12 | 2.23
COc1cc(C)c(NC(=O)CN(C)C)cc1Nc1nc(Nc2cccc(F)c2C(N)=O)c2cc[nH]c2n1 | 97.7
COC(=O)Nc1nc2cc(Oc3ccc(NC(=O)Nc4cccc(C(=O)O)c4)cc3)ccc2[nH]1 | 2.82
CS(=O)(=O)Nc1ccc(N/C=C2\C(=O)Nc3ccccc32)cc1 | -1.01
CC(=O)Nc1cccc(C#Cc2cncnc2Nc2ccc(OCc3cccc(F)c3)c(Cl)c2)n1 | 0
CN(C)c1cc2c(Nc3ccc4nc(Cc5ccccc5)[nH]c4c3)ncnc2cn1 | 4.95
COc1ccc(-c2ccncc2)cc1C(N)=O | 2.24
O=C(Nc1n[nH]c2nc(-c3ccco3)c(Br)cc12)C1CC1 | 1.49
CS(=O)(=O)CCNCc1ccc(-c2ccc3ncnc(Nc4ccc(OCc5cccc(F)c5)c(C(F)(F)F)c4)c3c2)o1 | 2.55
CCn1c(-c2nonc2N)nc2c(C#CC(C)(C)O)nc(CN3CCCC3)cc21 | -0.92
CCn1c(-c2nonc2N)nc2c(N3CCCC3)nccc21 | -0.91
CCc1cccc(NC(=O)Nc2ccc(Oc3ccc4nc(NC(=O)OC)[nH]c4c3)cc2)c1 | 3.39
O=C1Nc2ccc(C(=O)c3ccco3)cc2C1=Cc1cc(Cl)c(O)c(Cl)c1 | 2.14
CS(=O)(=O)CCNCc1nc(-c2ccc3ncnc(Nc4ccc(F)c(Cl)c4)c3c2)cs1 | 1.63
Fc1cccc(COc2ccc(Nc3ncnc4cc(-c5ccc[nH]5)sc34)cc2Cl)c1 | 0.95
